Hit rate of the full screen: of about 1,300 compounds, about 270 (21%) were called active.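 How the source made its calls: active means dose-dependent rise or fall in viability, either side of zero, with half-maximal concentration at or below a set limit; inconclusive means flat curve at 30 to 70% viability loss, or poor fit; inactive means flat within 30% either way, or potency beyond limit.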 Only a sample is shown. Entries with a potency or affinity are not part of this list.

This test in a line: proliferation inhibition in MITF-low A375 cells – cell-based, cherry-pick samples, set 2, counter-screen for MITF modulator project, dose response (AID 540335).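 Further: A375 human melanoma cells which do not depend on MITF.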 The following applies: CellTiter-Glo ATP luminescence, 24 h; series mostly up to 35 µM. (Counterscreens check selectivity or assay interference.)
For `CCOC(=O)CSC1=NC(=O)/C(=C/c2ccc(OC)cc2)S1`, the call was inactive.
The value for `N/C(=N\OC(=O)c1ccc(Cl)cc1Cl)c1ccncc1` was “inactive”; that for `COCc1cc(C)nc2sc(C(=O)Nc3ccc(OC)cc3)c(N)c12` was “inactive”; that for `O=C1c2ccccc2C(=O)N1CCOc1ccccc1` was “inactive”.
On to `CN1CCN(CCCOc2ccc(-c3ccccc3)cc2)CC1`, for which the compound was classed as inactive.
The value for `CN=c1scc(-c2ccccc2F)n1/N=C/c1ccc[nH]1` was “inactive”; that for `Cc1ccc(NC(=O)CCC(=O)N/N=C/c2ccc([N+](=O)[O-])o2)cc1C` was “inactive”.
For `CC1CC(C)C[N+](=C2C=C(N3CCCC3)CC(C)(C)C2)C1` (stereo not drawn), the outcome was inactive.
In the case of `O=C(Cn1cc(/C=C\[N+](=O)[O-])c2ccccc21)Nc1ccccc1`, the outcome was inactive.
The value for `Cc1ccc(NC(=O)c2ccc([N+](=O)[O-])o2)cc1S(=O)(=O)N1CCOCC1` was “inactive”; that for `COc1ccc2oc(C(=O)Nc3ccc(S(=O)(=O)N(C)C4CCN(C)CC4)cc3)c(C)c2c1` was “inactive”; that for `C/C(=N\NC(=O)C(C)Oc1ccc([N+](=O)[O-])cc1)c1ccccn1` (stereo not drawn) was “inactive”.
The value for `CC(Oc1ccccc1)C(=O)Nc1nc(-c2ccccn2)cs1` (stereo not drawn) was “inactive”.
The entry for `CC(C)C(=O)N1CCN(c2ccc(NC(=O)c3ccc([N+](=O)[O-])o3)cc2)CC1` is “inactive”; for `CC(C)(C)NC(=O)CCN(/N=C/c1ccc([N+](=O)[O-])o1)C1=NS(=O)(=O)c2ccccc21` it is “inactive”.
Turning to `Cc1c(N=C2C=CC(=O)c3ccccc32)c(=O)n(-c2ccccc2)n1C`, the compound was called inactive.
The entry for `COc1cc(/C=N/NC(N)=O)c(Br)cc1OCC(=O)Nc1ccccc1C` is “inactive”.
The value for `COc1cc(CN2CCC(Cc3ccccc3)CC2)cc(OC)c1OC` was “inactive”.
Regarding `COc1ccc(S(=O)NC2CCCCC2)c(OC)c1C` (stereo not drawn), the call was inactive.
As to `O=C(c1nnsc1S(=O)(=O)c1ccc(Cl)cc1)N1CCOCC1`, the outcome was inactive.
The entry for `Cc1cc(C)c[n+](C2=C([O-])c3ccccc3C(=O)/C2=N\S(=O)(=O)c2cccs2)c1` is “inactive”; for `O=C(CCl)Nc1cccc(Oc2ccccc2)c1` it is “inactive”; for `CC(=O)N1CCc2c(sc(NC(=O)c3ccc([N+](=O)[O-])o3)c2C#N)C1` it is “inactive”.
The entry for `CN(c1cccc(NC(=O)COc2ccc(Cl)cc2Cl)c1)S(C)(=O)=O` is “inactive”; for `O=C(CC(=O)c1ccccc1)Nc1ccccn1` it is “inactive”.
Take `O=C1Nc2ccc(Br)cc2/C1=C/C(=O)c1ccc2c(c1)OCO2`: the outcome was inactive.
The value for `COc1ccc(/C=N/Nc2cc(C)nc(-n3nc(C)cc3C)n2)c(OC)c1` was “inactive”; that for `Cc1ccc(S(=O)(=O)/N=C2\C(=O)c3ccccc3C([O-])=C2n2cc[n+](CCC(C)C)c2)cc1` was “inactive”.
The entry for `CCC(=O)N1CCN(c2ccc(NC(=O)c3ccc([N+](=O)[O-])o3)cc2)CC1` is “inactive”.
The value for `CCN(CC)CCNC(=O)c1c(C)n(-c2ccccc2)c2cc(Br)c(OC)cc12` was “inactive”; that for `O=C(Cn1ncc(Cl)c(Cl)c1=O)N1CCN(Cc2ccccc2)CC1` was “inactive”.
In the case of `O=C(Cn1ncc(Cl)c(Cl)c1=O)c1ccc(Cl)cc1`, the compound was classed as inactive.
The value for `O=C(COC(=O)CCN1C(=O)/C(=C\C=C\c2ccccc2)SC1=S)Nc1cc(F)ccc1F` was “inactive”; that for `CC(C)(C)c1ccc(C(=O)Nc2sc3c(c2C(=O)O)CCC3)cc1` was “inactive”; that for `CCN1/C(=C/c2cc[n+](C)cc2)C=Cc2cc(C)ccc21` was “inactive”.
Consider `O=C(Nc1ccc(F)cc1F)c1cc2ccccc2oc1=O`, for which the compound was called inactive.
The value for `CC1CCC/C=C/C(=O)c2c(O)cc(O)cc2CC(=O)O1` (stereo not drawn) was “inactive”; that for `COc1ccc(C(=O)/C=C/C(=O)N(CC(=O)NC2CCCCC2)Cc2ccccc2OC)c(O)c1` was “inactive”; that for `O=C1CCC2S/C(=C/Nc3ccc(C(F)(F)F)cc3)C(=O)N12` (stereo not drawn) was “inactive”.
The entry for `CCCC(=O)N1CCN(c2ccc(NC(=O)c3ccc([N+](=O)[O-])o3)cc2Cl)CC1` is “inactive”; for `COc1ccc(NC(=O)CCC(=O)N/N=C/c2ccc([N+](=O)[O-])s2)cc1` it is “inactive”; for `CCCCNC(=O)Nc1ccc(C2SCCS2)cc1` it is “inactive”.
The entry for `O=C(Nc1ccccn1)c1ccc(Br)s1` is “inactive”; for `N=c1n(CC(=O)c2ccc(Br)cc2)c2ccccc2n1Cc1ccccc1` it is “inactive”.
`O=C(N/N=C/c1ccc([N+](=O)[O-])s1)c1cccc(Br)c1`: the result was inactive.
The entry for `Cc1ccc(NCC(=O)N/N=C\c2ccc([N+](=O)[O-])o2)cc1` is “inactive”; for `Cc1c(C(=O)Nc2ccc(S(=O)(=O)N(C)C3CCN(C)CC3)cc2)oc2c(Cl)cccc12` it is “inactive”; for `COc1cc(SC)ccc1C(=O)Nc1ncc(C)s1` it is “inactive”.
The value for `COc1cc(SC)ccc1C(=O)Nc1ccc(Br)cn1` was “inactive”; that for `O=C(CNC(=O)c1ccccc1)N/N=C/c1ccc([N+](=O)[O-])s1` was “inactive”; that for `O=C(Nc1cccc(S(=O)(=O)N2CCCCC2)c1)c1ccc([N+](=O)[O-])o1` was “inactive”.
The entry for `Cc1nc2ccccn2c1C(=O)N/N=C/c1ccc([N+](=O)[O-])o1` is “inactive”.
Consider `Cc1nc(SCC(=O)Nc2ccc(CN3CCCC3)cc2)c2c(C)c(C)sc2n1`, for which the compound was classed as inactive.
The value for `Cc1ccc2oc(C(Cl)(Cl)Cl)cc(=O)c2c1` was “inactive”.
The value for `O=C(Nc1cccnc1Cl)c1cc(-c2ccco2)on1` was “inactive”; that for `CCN(CC)S(=O)(=O)c1ccc(N2CCCC2)c(NC(=O)c2ccc([N+](=O)[O-])o2)c1` was “inactive”.
The value for `O=C(Nc1ccc(N2CCN(C(=O)c3ccccc3)CC2)cc1)c1ccc([N+](=O)[O-])o1` was “inactive”; that for `O=C(CCl)N1CCN(S(=O)(=O)c2ccc3c(c2)CCC3)CC1` was “inactive”.
For `Cc1cc(C)c2c(N)c(C(=O)Nc3ncc(C)s3)sc2n1`, the compound was called inactive.
The value for `O=C(Nc1ccccc1)NN(C(=O)CCl)c1ccccc1` was “inactive”; that for `O=C(CCl)N(c1ccccc1)c1c[nH]c2ccccc12` was “inactive”; that for `N#C/C(=C\c1ccc(OCc2ccc(C(=O)O)cc2)cc1)C(=O)N1CCOCC1` was “inactive”.
`O=C(C#Cc1ccccc1)c1cccc([N+](=O)[O-])c1`: the result was inactive.
The entry for `COc1cccc(-c2ccc3c(N)c(C(=O)NC4CC4)sc3n2)c1` is “inactive”; for `COc1ccc(C)cc1Nc1nc(N)c2cc(OC)c(OC)cc2n1` it is “inactive”.
For the compound `O=C(O)c1ccc(C(=O)Nc2ccc(F)cc2)cc1`, the call was inactive.
The entry for `O=C(Nc1ccc([N+](=O)[O-])cc1)c1ccccc1` is “inactive”; for `Cn1cc([N+](=O)[O-])c(C(=O)Nc2nc(-c3ccc(Cl)cc3)cs2)n1` it is “inactive”.

These data come from PubChem BioAssay AID540335 (Broad Institute, 2011).
